Test results taken from the supplement of paper PMC11732987, “Enantioselective OTUD7B fragment discovery through chemoproteomics screening and high-throughput optimisation” (Communications Chemistry, 2025).

How the values were obtained:
Test in all cases: log2 ratio of Biotin-Ahx-Ub-VS probe labelling (fragment/DMSO); higher = less target engagement (more negative = stronger competition), active = hit call of the paper (q ≤ 0.05, log2 ratio ≤ -1)
Conditions in all cases: compound concentration: 200 uM; treatment time: 3 h
USP19 = target: T1, USP19 (UniProt O94966)
T1 sequence (whole entry): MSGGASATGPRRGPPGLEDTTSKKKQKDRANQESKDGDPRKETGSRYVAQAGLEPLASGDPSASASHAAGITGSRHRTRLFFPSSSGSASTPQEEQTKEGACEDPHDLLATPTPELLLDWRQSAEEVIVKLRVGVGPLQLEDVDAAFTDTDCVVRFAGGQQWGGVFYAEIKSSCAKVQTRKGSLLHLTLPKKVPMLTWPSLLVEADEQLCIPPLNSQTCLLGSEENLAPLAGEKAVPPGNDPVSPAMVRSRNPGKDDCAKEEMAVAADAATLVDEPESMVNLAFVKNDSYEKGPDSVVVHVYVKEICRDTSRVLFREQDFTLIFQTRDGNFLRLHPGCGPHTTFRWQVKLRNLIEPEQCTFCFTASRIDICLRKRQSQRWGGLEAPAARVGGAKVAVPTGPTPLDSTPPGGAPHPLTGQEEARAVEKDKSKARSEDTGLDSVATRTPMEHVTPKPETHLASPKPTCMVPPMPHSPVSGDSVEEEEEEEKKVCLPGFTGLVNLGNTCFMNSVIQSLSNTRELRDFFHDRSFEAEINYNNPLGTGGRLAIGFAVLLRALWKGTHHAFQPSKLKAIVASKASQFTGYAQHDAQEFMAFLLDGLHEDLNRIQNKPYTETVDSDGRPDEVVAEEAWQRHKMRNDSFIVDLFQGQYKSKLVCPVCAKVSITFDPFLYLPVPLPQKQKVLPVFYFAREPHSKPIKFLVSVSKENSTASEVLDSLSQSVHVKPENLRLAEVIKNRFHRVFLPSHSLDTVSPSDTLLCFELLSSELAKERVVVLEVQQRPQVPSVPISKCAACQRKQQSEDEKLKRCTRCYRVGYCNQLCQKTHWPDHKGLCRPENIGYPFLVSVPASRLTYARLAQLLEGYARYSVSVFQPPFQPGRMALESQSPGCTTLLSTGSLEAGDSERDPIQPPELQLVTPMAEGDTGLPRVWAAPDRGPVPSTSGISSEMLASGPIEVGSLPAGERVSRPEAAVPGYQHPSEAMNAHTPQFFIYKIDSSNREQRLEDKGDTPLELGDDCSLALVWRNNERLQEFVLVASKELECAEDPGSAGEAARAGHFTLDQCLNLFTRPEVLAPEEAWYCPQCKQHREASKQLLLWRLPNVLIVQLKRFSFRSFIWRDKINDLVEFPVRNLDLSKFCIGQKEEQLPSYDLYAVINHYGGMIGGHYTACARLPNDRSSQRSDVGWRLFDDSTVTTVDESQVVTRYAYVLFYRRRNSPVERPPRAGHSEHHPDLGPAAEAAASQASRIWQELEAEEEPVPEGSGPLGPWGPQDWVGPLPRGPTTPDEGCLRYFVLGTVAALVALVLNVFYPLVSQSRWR
Outline: (§1)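 Values give the average log2 ratio of fragment to vehicle, assessed by unpaired t-test on global-median-normalised Spectronaut label-free quantities. Proteins needed ≥2 unique peptides. HEK293T lysate (495 µg per sample) was treated in triplicate with fragment at 200 µM or vehicle for 3 h and then with Biotin-Ahx-Ub-VS at 0.5 µM final for 1 h. Labelled DUBs were NeutrAvidin-enriched, digested and run by diaPASEF LC-MS/MS.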

USP22 = target: T2, USP22 (UniProt Q9UPT9)
T2 sequence (whole entry): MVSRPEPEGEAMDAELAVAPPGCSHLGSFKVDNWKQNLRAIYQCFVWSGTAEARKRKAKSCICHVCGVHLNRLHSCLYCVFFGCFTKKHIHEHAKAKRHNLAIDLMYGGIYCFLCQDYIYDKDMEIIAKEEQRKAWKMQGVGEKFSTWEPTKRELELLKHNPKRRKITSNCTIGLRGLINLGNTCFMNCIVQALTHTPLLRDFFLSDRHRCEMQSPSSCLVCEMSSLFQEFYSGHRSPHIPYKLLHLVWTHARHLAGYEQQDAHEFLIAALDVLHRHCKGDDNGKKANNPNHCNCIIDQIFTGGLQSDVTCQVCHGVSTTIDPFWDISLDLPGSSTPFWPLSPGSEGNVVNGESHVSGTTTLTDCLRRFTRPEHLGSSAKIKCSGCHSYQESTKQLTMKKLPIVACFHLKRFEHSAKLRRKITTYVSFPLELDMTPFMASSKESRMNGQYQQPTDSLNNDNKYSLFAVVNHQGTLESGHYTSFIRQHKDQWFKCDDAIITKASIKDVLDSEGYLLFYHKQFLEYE
Outline: as §1

USP24 = USP24 (UniProt Q9UPU5)
Outline: as §1

USP25 = target: T3, USP25 (UniProt Q9UHP3)
T3 sequence (whole entry): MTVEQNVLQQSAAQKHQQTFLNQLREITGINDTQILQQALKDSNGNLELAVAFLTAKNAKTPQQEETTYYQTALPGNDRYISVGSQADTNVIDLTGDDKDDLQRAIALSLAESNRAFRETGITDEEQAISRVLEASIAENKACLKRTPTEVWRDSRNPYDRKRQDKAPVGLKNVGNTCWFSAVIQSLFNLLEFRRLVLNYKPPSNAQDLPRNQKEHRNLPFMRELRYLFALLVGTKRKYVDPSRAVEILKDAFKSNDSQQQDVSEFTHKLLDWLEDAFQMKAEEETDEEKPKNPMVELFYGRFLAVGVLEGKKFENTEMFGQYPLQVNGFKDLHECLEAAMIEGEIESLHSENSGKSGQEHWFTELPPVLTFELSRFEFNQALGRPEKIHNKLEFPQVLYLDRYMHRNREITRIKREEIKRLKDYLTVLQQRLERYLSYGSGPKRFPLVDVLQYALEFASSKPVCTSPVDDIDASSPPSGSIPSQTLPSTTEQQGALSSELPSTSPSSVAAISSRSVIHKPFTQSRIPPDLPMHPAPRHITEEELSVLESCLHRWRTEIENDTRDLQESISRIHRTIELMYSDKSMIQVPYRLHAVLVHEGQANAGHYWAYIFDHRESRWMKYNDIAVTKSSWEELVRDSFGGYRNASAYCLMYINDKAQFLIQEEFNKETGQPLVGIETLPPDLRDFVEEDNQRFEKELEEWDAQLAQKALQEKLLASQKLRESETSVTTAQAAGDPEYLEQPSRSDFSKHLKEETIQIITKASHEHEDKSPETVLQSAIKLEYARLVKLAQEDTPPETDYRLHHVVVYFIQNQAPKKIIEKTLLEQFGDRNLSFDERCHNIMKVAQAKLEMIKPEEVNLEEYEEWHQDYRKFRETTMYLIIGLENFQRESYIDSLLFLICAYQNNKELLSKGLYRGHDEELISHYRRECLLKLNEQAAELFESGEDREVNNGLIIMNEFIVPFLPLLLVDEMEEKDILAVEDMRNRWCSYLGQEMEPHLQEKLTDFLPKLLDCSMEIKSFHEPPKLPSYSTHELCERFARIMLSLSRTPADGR
Outline: as §1

USP28 = target: T4, USP28 (UniProt Q96RU2)
T4 sequence (whole entry): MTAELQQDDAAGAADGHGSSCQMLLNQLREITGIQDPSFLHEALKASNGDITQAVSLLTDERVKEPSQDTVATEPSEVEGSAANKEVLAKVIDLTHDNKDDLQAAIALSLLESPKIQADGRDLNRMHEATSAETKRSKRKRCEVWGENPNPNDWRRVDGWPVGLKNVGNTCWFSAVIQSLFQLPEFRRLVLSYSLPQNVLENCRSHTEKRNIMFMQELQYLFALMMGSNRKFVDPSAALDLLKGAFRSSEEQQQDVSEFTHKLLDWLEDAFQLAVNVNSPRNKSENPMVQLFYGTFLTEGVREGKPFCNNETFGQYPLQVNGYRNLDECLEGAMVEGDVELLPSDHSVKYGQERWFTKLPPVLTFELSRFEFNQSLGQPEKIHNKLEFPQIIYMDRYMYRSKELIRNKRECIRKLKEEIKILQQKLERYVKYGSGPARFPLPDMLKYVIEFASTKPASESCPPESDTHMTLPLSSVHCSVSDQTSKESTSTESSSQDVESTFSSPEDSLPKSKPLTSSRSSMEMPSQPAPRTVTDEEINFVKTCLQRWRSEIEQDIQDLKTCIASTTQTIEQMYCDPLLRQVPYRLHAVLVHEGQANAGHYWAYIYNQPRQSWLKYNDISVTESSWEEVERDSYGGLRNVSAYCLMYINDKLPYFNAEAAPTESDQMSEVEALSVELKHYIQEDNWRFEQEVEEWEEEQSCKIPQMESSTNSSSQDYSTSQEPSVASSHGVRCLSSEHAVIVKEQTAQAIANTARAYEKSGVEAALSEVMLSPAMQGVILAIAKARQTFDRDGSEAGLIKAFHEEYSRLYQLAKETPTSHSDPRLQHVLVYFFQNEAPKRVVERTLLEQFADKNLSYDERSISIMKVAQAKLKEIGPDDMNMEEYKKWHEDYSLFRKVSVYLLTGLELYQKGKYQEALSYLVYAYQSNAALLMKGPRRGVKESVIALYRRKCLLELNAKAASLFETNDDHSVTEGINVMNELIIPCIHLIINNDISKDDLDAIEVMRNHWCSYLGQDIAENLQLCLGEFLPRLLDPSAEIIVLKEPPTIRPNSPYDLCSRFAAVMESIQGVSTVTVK
Outline: as §1

Measured: log2 ratio of Biotin-Ahx-Ub-VS probe labelling

USP24, sequence (Q9UPU5 whole entry): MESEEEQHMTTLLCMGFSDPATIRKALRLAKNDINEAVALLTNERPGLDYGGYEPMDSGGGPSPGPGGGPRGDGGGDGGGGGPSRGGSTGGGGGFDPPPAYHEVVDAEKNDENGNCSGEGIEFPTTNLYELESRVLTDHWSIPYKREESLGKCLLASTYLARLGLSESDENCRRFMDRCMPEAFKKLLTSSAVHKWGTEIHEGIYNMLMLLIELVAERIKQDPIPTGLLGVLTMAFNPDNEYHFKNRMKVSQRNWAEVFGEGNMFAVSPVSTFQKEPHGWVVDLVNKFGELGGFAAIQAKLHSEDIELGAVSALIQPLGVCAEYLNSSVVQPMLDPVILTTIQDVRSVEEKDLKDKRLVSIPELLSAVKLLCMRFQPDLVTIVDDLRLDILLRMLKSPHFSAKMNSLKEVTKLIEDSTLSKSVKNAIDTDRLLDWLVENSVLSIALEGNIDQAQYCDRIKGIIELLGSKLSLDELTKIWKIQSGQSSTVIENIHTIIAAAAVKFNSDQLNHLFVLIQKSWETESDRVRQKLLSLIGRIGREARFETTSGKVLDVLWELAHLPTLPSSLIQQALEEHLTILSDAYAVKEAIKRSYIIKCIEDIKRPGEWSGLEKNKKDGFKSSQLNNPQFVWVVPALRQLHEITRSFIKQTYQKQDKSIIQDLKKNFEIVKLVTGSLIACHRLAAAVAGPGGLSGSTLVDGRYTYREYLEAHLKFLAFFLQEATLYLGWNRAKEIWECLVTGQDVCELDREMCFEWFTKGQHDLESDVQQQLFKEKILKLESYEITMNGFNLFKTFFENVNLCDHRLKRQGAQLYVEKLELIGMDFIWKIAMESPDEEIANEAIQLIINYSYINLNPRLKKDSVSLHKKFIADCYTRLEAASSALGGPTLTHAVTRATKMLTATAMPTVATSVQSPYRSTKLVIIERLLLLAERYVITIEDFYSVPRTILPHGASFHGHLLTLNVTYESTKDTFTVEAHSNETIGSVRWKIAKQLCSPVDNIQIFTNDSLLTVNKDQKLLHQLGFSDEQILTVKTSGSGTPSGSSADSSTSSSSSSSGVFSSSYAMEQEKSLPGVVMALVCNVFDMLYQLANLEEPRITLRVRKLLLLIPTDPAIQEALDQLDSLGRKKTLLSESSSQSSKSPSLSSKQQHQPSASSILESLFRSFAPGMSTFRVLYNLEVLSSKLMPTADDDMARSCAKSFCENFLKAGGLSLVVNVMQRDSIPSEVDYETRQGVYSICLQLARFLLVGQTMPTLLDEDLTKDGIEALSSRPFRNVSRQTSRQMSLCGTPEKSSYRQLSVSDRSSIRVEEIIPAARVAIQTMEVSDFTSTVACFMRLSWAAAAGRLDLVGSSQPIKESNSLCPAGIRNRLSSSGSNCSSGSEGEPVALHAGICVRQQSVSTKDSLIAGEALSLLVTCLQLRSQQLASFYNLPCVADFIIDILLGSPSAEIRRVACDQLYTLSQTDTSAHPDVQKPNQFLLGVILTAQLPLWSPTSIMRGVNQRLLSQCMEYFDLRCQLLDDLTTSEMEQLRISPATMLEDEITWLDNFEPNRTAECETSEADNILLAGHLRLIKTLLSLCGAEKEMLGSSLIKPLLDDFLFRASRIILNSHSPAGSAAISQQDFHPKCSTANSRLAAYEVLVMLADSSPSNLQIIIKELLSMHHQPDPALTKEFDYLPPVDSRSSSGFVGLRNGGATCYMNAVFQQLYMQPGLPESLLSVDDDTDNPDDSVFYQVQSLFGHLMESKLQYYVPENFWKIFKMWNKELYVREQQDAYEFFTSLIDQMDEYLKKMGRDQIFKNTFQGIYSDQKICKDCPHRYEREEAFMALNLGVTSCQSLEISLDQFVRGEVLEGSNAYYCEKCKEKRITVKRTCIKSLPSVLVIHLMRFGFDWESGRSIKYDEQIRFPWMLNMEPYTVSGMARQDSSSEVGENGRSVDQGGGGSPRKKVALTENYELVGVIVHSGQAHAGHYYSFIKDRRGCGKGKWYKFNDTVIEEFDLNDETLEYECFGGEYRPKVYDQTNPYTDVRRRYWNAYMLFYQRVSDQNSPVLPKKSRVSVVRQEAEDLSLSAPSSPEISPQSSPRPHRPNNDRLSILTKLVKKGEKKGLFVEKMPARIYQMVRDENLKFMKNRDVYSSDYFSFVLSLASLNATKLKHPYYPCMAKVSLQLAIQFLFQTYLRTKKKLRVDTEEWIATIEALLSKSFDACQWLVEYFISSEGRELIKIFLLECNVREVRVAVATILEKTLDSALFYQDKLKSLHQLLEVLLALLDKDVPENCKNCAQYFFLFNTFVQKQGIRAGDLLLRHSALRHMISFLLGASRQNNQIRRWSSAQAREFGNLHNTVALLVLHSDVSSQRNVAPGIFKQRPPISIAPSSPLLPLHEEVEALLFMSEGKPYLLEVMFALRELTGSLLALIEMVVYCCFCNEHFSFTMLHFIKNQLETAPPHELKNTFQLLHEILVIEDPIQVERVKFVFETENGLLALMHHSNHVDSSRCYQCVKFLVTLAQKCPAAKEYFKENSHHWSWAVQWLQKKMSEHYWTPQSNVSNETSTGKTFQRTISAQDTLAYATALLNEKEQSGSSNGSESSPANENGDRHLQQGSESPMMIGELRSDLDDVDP

O=C(CCl)N(C1CCCC1)C1CCS(=O)(=O)C1 (stereo not given)
inactive: USP19 -0.0865 | USP22 0.236 | USP24 -0.274 | USP25 0.0715 | USP28 -0.36
